Test results reported in paper PMC11062922 (Nature Chemical Biology, 2023).
Where two headings read alike, the source gives them in different places.

What was measured:
Design in all cases: species or system human, MV4-11 + K-562 + COLO205 + SK-N-BE2 + OVCAR-8
NQO2 = conditions: read-out: apparent Kd, n = 1
PDXK = conditions: read-out: apparent Kd, n = 1
PDGFRB = conditions: read-out: apparent Kd, n = 1
DJA1 = tested on: T1, DJA1; conditions: read-out: apparent Kd, n = 1
T1 construct: gene DNAJA1

NQO1 = conditions: read-out: apparent Kd, n = 1
MAP2K1 = conditions: read-out: apparent Kd, n = 1
MAPKAPK2 = conditions: read-out: apparent Kd; compound concentrations:100 nM and 1000 nM (sheet 'Samples'); n = 1
MAPK9 = conditions: read-out: apparent Kd, n = 1
MAP4K5 = conditions: read-out: apparent Kd; compound concentrations:100 nM and 1000 nM (sheet 'Samples'); n = 1
NLK = conditions: read-out: apparent Kd, n = 1
TGFBR2 = conditions: read-out: apparent Kd; compound concentrations:100 nM and 1000 nM (sheet 'Samples'); n = 1
CSNK1A1 = conditions: read-out: apparent Kd, n = 1
ACVR2B = conditions: read-out: apparent Kd; compound concentrations:100 nM and 1000 nM (sheet 'Samples'); n = 1
TAOK1 = conditions: read-out: apparent Kd; compound concentrations:100 nM and 1000 nM (sheet 'Samples'); n = 1
[1] = compound concentrations:100 nM and 1000 nM (sheet 'Samples')

Question: Which results are given for `Cn1cc(C2=C(c3cn(CCCCCO)c4ccccc34)C(=O)NC2=O)c2ccccc21` [RO0318053-000]?
Answer: potency estimated from few doses (NQO2; compound concentrations: 100 nM and 1000 nM (sheet 'Samples'), CATDS: 9.2585577918862794E-2): 0.959 µM; potency estimated from few doses (PDXK; compound concentrations: 100 nM and 1000 nM (sheet 'Samples'), CATDS: 0.25573485461169798): 0.0604 µM

Question: Which potency estimated from few doses (PDGFRB; compound concentrations: 100 nM and 1000 nM (sheet 'Samples'), CATDS: 0.33776588797305401) does the source give for `O=C1NC(=O)C(c2cccc(Cl)c2)=C1Nc1ccc(O)c(Cl)c1` [SB-409514] here?
Answer: Its potency estimated from few doses is 1.28 µM.

Question: What does the source list for `CS(=O)(=O)c1ccc(-c2nc3n(c2-c2ccncc2)CCC3)cc1` [SKF-105942]?
Answer: potency estimated from few doses (DJA1; compound concentrations: 100 nM and 1000 nM (sheet 'Samples'), CATDS: 0.12627731400414099): 1.7 µM; potency estimated from few doses (NQO1; compound concentrations: 100 nM and 1000 nM (sheet 'Samples'), CATDS: 0.13363559113377599): 1.48 µM; potency estimated from few doses (NQO2; compound concentrations: 100 nM and 1000 nM (sheet 'Samples'), CATDS: 0.142598499620046): 1.27 µM

Question: For `Nc1c(C(=O)c2ccccc2)cnn1-c1ccc(F)cc1` [RO1151246-000], which potency estimated from few doses (MAP2K1; [1]) is on record?
Answer: Its potency estimated from few doses is 1.47 µM.

Question: What about the potency estimated from few doses (MAPKAPK2) of the same molecule?
Answer: The potency estimated from few doses was 0.665 µM.

Question: How did the potency estimated from few doses (PDXK; compound concentrations: 100 nM and 1000 nM (sheet 'Samples'), CATDS: 8.1891234484878103E-2) turn out when `Cc1[nH]nc2c1N=C(c1ccccc1Cl)c1cc([N+](=O)[O-])ccc1N2` [RO0274406-000] was run?
Answer: Its potency estimated from few doses is 0.832 µM.

Question: `COc1cc(N2CCN(C(C)C)CC2)ccc1Nc1nc(Nc2cccc(F)c2C(=O)O)c2cc[nH]c2n1` [GSK1819799A] was tested. Which potency estimated from few doses (DJA1; compound concentrations: 100 nM and 1000 nM (sheet 'Samples'), CATDS: 4.1353934999492699E-2) did it give?
Answer: Its potency estimated from few doses is 2.22 µM.

Question: And the potency estimated from few doses (MAP2K1; compound concentrations: 100 nM and 1000 nM (sheet 'Samples'), CATDS: 4.3561445001152499E-2)?
Answer: The potency estimated from few doses was 1.87 µM.

Question: What about the potency estimated from few doses (MAPK9; compound concentrations: 100 nM and 1000 nM (sheet 'Samples'), CATDS: 0.24378772023950801) of the same molecule?
Answer: Its potency estimated from few doses is 0.0745 µM.

Question: `Cl.Oc1ccc2ncnc(Nc3ccc(OCc4ccccc4)cc3)c2c1` [GI262866A] was tested. Which potency estimated from few doses (PDXK; [1]) did it give?
Answer: The potency estimated from few doses was 0.506 µM.

Question: Which potency estimated from few doses (DJA1; compound concentrations: 100 nM and 1000 nM (sheet 'Samples'), CATDS: 0.16738098836047199) does the source give for `Cc1ccc(CC(=O)N2CCc3cc(-c4cn(C)c5ncnc(N)c45)ccc32)cc1` [GSK2634758A] here?
Answer: The potency estimated from few doses was 1.4 µM.

Question: What about the potency estimated from few doses (NQO2; compound concentrations: 100 nM and 1000 nM (sheet 'Samples'), CATDS: 0.188092935593722) of the same molecule?
Answer: Its potency estimated from few doses is 1.12 µM.

Question: What about the potency estimated from few doses (PDXK; compound concentrations: 100 nM and 1000 nM (sheet 'Samples'), CATDS: 0.16794834883854801) of the same molecule?
Answer: The potency estimated from few doses was 1.39 µM.

Question: Which potency estimated from few doses (MAP4K5) does the source give for `COc1cc2ncn(-c3cc(OCc4sccc4Cl)c(C(N)=O)s3)c2cc1OC` [GSK448459A] here?
Answer: Its potency estimated from few doses is 0.0308 µM.

Question: Which potency estimated from few doses (NQO2; compound concentrations: 100 nM and 1000 nM (sheet 'Samples'), CATDS: 7.9210826703434503E-2) does the source give for `Cn1cc(C2=C(c3ccccc3[N+](=O)[O-])C(=O)NC2=O)c2ccccc21` [RO0317753-000] here?
Answer: The potency estimated from few doses was 1.28 µM.

Question: And the potency estimated from few doses (PDXK; compound concentrations: 100 nM and 1000 nM (sheet 'Samples'), CATDS: 8.6520417055061499E-2)?
Answer: The potency estimated from few doses was 0.907 µM.

Question: Which results are given for `COc1ccc(Nc2nccc(N3CCC(NC(=O)Nc4cccc(OC)c4)C3)n2)cc1` (stereo not shown) [GSK1379742A]?
Answer: potency estimated from few doses (MAP2K1; compound concentrations: 100 nM and 1000 nM (sheet 'Samples'), CATDS: 0.105548477944527): 2.4 µM; potency estimated from few doses (NQO1; compound concentrations: 100 nM and 1000 nM (sheet 'Samples'), CATDS: 0.15295412535869199): 1.12 µM

Question: `Cn1cc(C2=C(c3cn(CCCN/C(N)=N/[N+](=O)[O-])c4ccccc34)C(=O)NC2=O)c2ccccc21` [RO0318161-000] was tested. Which potency estimated from few doses (PDXK; compound concentrations: 100 nM and 1000 nM (sheet 'Samples'), CATDS: 0.37249947882966999) did it give?
Answer: Its potency estimated from few doses is 0.866 µM.

Question: With `Fc1cccc(COc2ccc(Nc3ncncc3C#Cc3ccccc3)cc2Cl)c1` [GW651576X] as the molecule, how does the potency estimated from few doses (DJA1; compound concentrations: 100 nM and 1000 nM (sheet 'Samples'), CATDS: 6.6379654075199995E-2) read?
Answer: The potency estimated from few doses was 1.04 µM.

Question: And the potency estimated from few doses (MAP2K1; compound concentrations: 100 nM and 1000 nM (sheet 'Samples'), CATDS: 4.57330679966748E-2)?
Answer: The potency estimated from few doses was 2.2 µM.

Question: And the potency estimated from few doses (NQO1; compound concentrations: 100 nM and 1000 nM (sheet 'Samples'), CATDS: 4.6647451225595299E-2)?
Answer: The potency estimated from few doses was 2.09 µM.

Question: For `COc1cc(F)c(F)c(F)c1C(=O)c1cnc(NC2CCN(S(C)(=O)=O)CC2)nc1N` [RO4600703-000], which potency estimated from few doses (NQO2; [1]) is on record?
Answer: The potency estimated from few doses was 0.426 µM.

Question: What about the potency estimated from few doses (PDXK; [1]) of the same molecule?
Answer: Its potency estimated from few doses is 0.501 µM.

Question: With `CCS(=O)(=O)c1ccc(OC)c(Nc2ncc(-c3cccc(F)c3)o2)c1` [GW621970X_KCGS] as the molecule, how does the potency estimated from few doses (PDGFRB; [1]) read?
Answer: Its potency estimated from few doses is 1.96 µM.

Question: `CC(=O)Nc1ccc2c(C3=C(c4cn(C)c5ccccc45)C(=O)NC3=O)cn(C)c2c1` [RO0317596-000] was tested. Which potency estimated from few doses (NQO2; compound concentrations: 100 nM and 1000 nM (sheet 'Samples'), CATDS: 0.111698981376187) did it give?
Answer: The potency estimated from few doses was 1.59 µM.

Question: What about the potency estimated from few doses (PDXK; compound concentrations: 100 nM and 1000 nM (sheet 'Samples'), CATDS: 0.18147743783192199) of the same molecule?
Answer: The potency estimated from few doses was 0.554 µM.

Question: Which potency estimated from few doses (MAP4K5) does the source give for `COc1cc2ncn(-c3cc(O[C@H](C)c4ccccc4Cl)c(C(N)=O)s3)c2cc1OC` [GSK237701A] here?
Answer: The potency estimated from few doses was 1.16 µM.

Question: Which results are given for `COc1ccc(C2=C(Nc3cccc(O)c3)C(=O)NC2=O)cc1` [SB-390766]?
Answer: potency estimated from few doses (NLK; [1]): 2.21 µM; potency estimated from few doses (TGFBR2): 2.03 µM

Question: How did the potency estimated from few doses (CSNK1A1; compound concentrations: 100 nM and 1000 nM (sheet 'Samples'), CATDS: 3.2884610425315097E-2) turn out when `Clc1ccc(-c2nn3ncccc3c2-c2ccnc(Nc3ccccc3)n2)cc1` [GW829055X] was run?
Answer: The potency estimated from few doses was 1.9 µM.

Question: And the potency estimated from few doses (DJA1; compound concentrations: 100 nM and 1000 nM (sheet 'Samples'), CATDS: 4.1892877755586803E-2)?
Answer: The potency estimated from few doses was 1.06 µM.

Question: What about the potency estimated from few doses (MAP2K1; compound concentrations: 100 nM and 1000 nM (sheet 'Samples'), CATDS: 0.148171076580532) of the same molecule?
Answer: Its potency estimated from few doses is 0.138 µM.

Question: And the potency estimated from few doses (NQO1; compound concentrations: 100 nM and 1000 nM (sheet 'Samples'), CATDS: 4.2030828964441901E-2)?
Answer: Its potency estimated from few doses is 1.05 µM.

Question: Which potency estimated from few doses (CSNK1A1; [1]) does the source give for `Fc1ccc(-c2ncn(C3CCNCC3)c2-c2ccnc(Oc3ccc4c(c3)OCO4)n2)cc1` [SB-250715] here?
Answer: The potency estimated from few doses was 1.3 µM.

Question: And the potency estimated from few doses (MAP2K1; [1])?
Answer: The potency estimated from few doses was 1.05 µM.

Question: What about the potency estimated from few doses (MAPK9; [1]) of the same molecule?
Answer: Its potency estimated from few doses is 1.26 µM.

Question: And the potency estimated from few doses (MAPKAPK2)?
Answer: Its potency estimated from few doses is 0.00425 µM.

Question: What about the potency estimated from few doses (NQO1; [1]) of the same molecule?
Answer: The potency estimated from few doses was 1.7 µM.

Question: For `NC(=O)c1cccnc1COc1cc(-c2ccc(N3CCOCC3)nc2)cc2ncccc12` [BI01125081], which potency estimated from few doses (DJA1; [1]) is on record?
Answer: Its potency estimated from few doses is 1.43 µM.

Question: What about the potency estimated from few doses (PDXK; [1]) of the same molecule?
Answer: Its potency estimated from few doses is 1.68 µM.

Question: And the potency estimated from few doses (TGFBR2)?
Answer: Its potency estimated from few doses is 1.31 µM.

Question: How did the potency estimated from few doses (NQO2; compound concentrations: 100 nM and 1000 nM (sheet 'Samples'), CATDS: 0.12983117909003999) turn out when `Cn1cc(C2=C(c3cccc([N+](=O)[O-])c3)C(=O)NC2=O)c2ccccc21` [RO0317474-000] was run?
Answer: Its potency estimated from few doses is 1.96 µM.

Question: What about the potency estimated from few doses (PDXK; compound concentrations: 100 nM and 1000 nM (sheet 'Samples'), CATDS: 0.221818886522231) of the same molecule?
Answer: Its potency estimated from few doses is 0.628 µM.

Question: How did the potency estimated from few doses (MAPK9; compound concentrations: 100 nM and 1000 nM (sheet 'Samples'), CATDS: 4.4079434043462103E-2) turn out when `COc1ccc(-c2nn3ncccc3c2-c2ccnc(Nc3ccc4c(c3)OCCO4)n2)cc1` [GW827106X] was run?
Answer: The potency estimated from few doses was 2.07 µM.

Question: And the potency estimated from few doses (NLK; compound concentrations: 100 nM and 1000 nM (sheet 'Samples'), CATDS: 4.4703419918465902E-2)?
Answer: Its potency estimated from few doses is 1.99 µM.

Question: What does the source list for `Nc1nc(-c2ccccn2)c(-c2ccnc3ccccc23)s1` [GW548057X]?
Answer: potency estimated from few doses (ACVR2B): 1.79 µM; potency estimated from few doses (CSNK1A1; [1]): 0.893 µM; potency estimated from few doses (TAOK1): 1.7 µM
